Measurements: PubChem BioAssay

Assay: inhibitors of Chlamydomonas gravitaxis, primary screen, whole organism, Chlamydomonas reinhardtii, WT vs cilia-less mutant, absorbance, 96-well (AID 463189);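 further: 0% = wild type cc124 cells in DMSO and 100% = ciliumless bld1 mutant cells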
Details: OD600 absorbance, 2 days, at 10 µM, active compounds read high;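 active means inhibition at or above 50% relative to wild type and mutant plate controls; inactive means inhibition below 50%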

inhibition, inactive:
CCCCCCCCCCCCCCCC(=O)OC(CC(=O)O)C[N+](C)(C)C (centres undefined) 2.15%
CN(C)c1ccc(/C=C2\C(=O)Nc3ccccc32)cc1 4.05%
CN1CCc2cc(O)c(O)cc2C(c2ccccc2)C1 (centres undefined) 2.5%
NCCCCNS(=O)(=O)c1cccc2c(Cl)cccc12 -1.51%
COCc1nc2c([nH]1)c(=O)n(C)c(=O)n2CC(C)C 1.31%
O=C1NCN(c2ccccc2)C12CCN(CCCC(c1ccc(F)cc1)c1ccc(F)cc1)CC2 -2.36%
CCN(CC)CCOCCOC(=O)C1(c2ccccc2)CCCC1 5.28%
C[C@]12C=CC(=O)C=C1CC[C@@H]1C2=CC[C@]2(C)[C@@H](C(=O)CN3CCN(c4cc(N5CCCC5)nc(N5CCCC5)n4)CC3)CC[C@@H]12 3%
CC1(C)NC(=O)N(c2ccc([N+](=O)[O-])c(C(F)(F)F)c2)C1=O 0.277%
CC1CCN=C(N)S1 (centres undefined) 0.783%
N=C(N)c1ccc(N)cc1 28.5%
CC[N+](CC)(CC)CC(=O)Nc1c(C)cccc1C 6.77%
O=C(Nc1ccccc1)c1cc([N+](=O)[O-])ccc1Cl 2.4%
Clc1ccc(N2CCN(Cc3c[nH]c4ncccc34)CC2)cc1 5.9%
CN1CCN(CC/C=C2/c3ccccc3Sc3ccc(S(=O)(=O)N(C)C)cc32)CC1 19.2%
C#CCN1C(C)=C(C(=O)OC)C(c2cccc([N+](=O)[O-])c2)C(C(=O)OCC)=C1C (centres undefined) 4.14%
C[N+](C)(C)CCOC(=O)CCC(=O)OCC[N+](C)(C)C -7.41%
Cn1cc(C(=O)OCC2CCN(CCNS(C)(=O)=O)CC2)c2ccccc21 6.02%
COc1nc(C)nc(Cl)c1NC1=NCCN1 1.2%
CC(N)C1CCC(C(=O)Nc2ccncc2)CC1 (centres undefined) 3.82%
COC(=O)[C@H]1[C@H]2C[C@@H]3c4[nH]c5cc(OC)ccc5c4CCN3C[C@H]2C[C@@H](OC(=O)c2cc(OC)c(OC)c(OC)c2)[C@@H]1OC -3.87%
COc1cc(C(O)CO)ccc1OS(=O)(=O)O (centres undefined) -4.77%
NC(=O)c1cccc(N)c1 3.55%
Cc1ccccc1/C=C/C1=NCCN1 3.42%
